PubChem BioAssay AID1508615 (Milbrandt Lab, Department of Genetics, Washington …, 2020)
The whole screen tested about 1,600 compounds, of which about 20 (1%) were called active. The sample holds actives, similar compounds and a random draw of the others, so the mix is not that of the screen. A number with no mark means an inactive call.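 How the source made its calls: active means ratio of uncleaved NAD to its breakdown product ADP-ribose above 4, meaning the enzyme was inhibited; inactive means the rest.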

What follows are compounds tested against NAD(+) hydrolase SARM1 (Homo sapiens) (UniProt Q6SZW1) (assay: SARM1 TIR NADase inhibitors by HPLC, primary screen, cell lysate, HPLC readout (AID 1508615;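 further: substrate NAD at 5 µM with 60 min at 37 °C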)). Details: HEK293T SAM-TIR lysate, at 5 µM, active compounds read high.
NAD(+) hydrolase SARM1 (Homo sapiens), sequence (Q6SZW1 whole entry, looked up): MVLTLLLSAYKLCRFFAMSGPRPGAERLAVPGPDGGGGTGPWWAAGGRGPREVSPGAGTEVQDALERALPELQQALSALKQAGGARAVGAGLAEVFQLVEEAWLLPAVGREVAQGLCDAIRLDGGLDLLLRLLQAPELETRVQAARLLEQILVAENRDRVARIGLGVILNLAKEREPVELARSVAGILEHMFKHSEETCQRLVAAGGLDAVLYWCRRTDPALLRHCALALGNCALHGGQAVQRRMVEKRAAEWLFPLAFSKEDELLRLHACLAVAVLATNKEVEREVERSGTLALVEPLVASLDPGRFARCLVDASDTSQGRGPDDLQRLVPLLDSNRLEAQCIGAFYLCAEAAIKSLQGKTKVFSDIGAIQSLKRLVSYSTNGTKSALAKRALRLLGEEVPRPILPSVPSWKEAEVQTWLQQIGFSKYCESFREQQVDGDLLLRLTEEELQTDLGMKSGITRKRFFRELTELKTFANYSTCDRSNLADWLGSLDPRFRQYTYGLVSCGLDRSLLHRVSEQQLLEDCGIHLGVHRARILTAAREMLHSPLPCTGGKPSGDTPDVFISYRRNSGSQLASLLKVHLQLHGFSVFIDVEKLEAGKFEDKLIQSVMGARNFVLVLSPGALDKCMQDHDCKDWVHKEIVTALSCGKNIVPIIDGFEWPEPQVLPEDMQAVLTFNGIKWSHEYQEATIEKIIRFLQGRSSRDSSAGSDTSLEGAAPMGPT

Row | Structure (SMILES) | NAD/ADPR ratio
1 | N#CC12CNCC1CN=N2 (stereo not given) | 3
2 | COC(=O)c1nc(-c2ccc3c(n2)C(=O)C(N)=C(OC)C3=O)c(N)c(-c2ccc(OC)c(OC)c2O)c1C | 3
3 | COc1cc(C=C2C(=O)NC(=O)NC2=O)ccc1O | 3
4 | COC12C(COC(N)=O)C3=C(C(=O)C(C)=C(N)C3=O)N1CC1C2N1C (stereo not given) | 3
5 | CCN(CC)c1ccc(C=C2C(=O)NC(=S)NC2=O)cc1 | 5.3 (active)
6 | CC1=C(O)C(=O)C=C2C1=CC=C1[C@@]2(C)CC[C@@]2(C)[C@@H]3C[C@](C)(C(=O)O)CC[C@]3(C)CC[C@]12C | 12.8 (active)
7 | CC1=CC(O)C(O)C2(C)C1CC1OC(=O)C(O)C3C(C)C(O)C4(O)OCC13C42 (stereo not given) | 3
8 | O=C1CCC2(O)[C@@H]3Cc4ccc(O)c5c4[C@]2(CCN3Cc2ccoc2)C1O5 (stereo not given in full) | 3
9 | O=C1NC(=O)C(=Cc2ccc3ccccc3c2)C(=O)N1 | 3
10 | NC(=O)c1ccc(C(=O)Nc2ccc([As](=O)(O)O)cc2)cc1 | 3
